Measurements taken from the supplement of paper PMC4723716.
± gives the uncertainty stated by the source. The full ranking holds about 9,900 compounds; the median of “viability index relative to DMSO control” is about 1, and the lowest 2% start at about 0.85. The sample holds the lowest values, similar compounds and a random draw of the others, so the mix is not that of the screen.

System: Plasmodium falciparum NF54 stage V gametocytes
Assay: viability index relative to DMSO control (fraction); higher = less gametocyte killing
Conditions: 2.5 µM, incubation time: 72 h
Outline: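 Compound at 2.5 µM was incubated for 72 hr at 37°C under low oxygen with P. falciparum NF54 stage V gametocytes (0.75% gametocytemia, 1.25% hematocrit, 10 µl, serum-free screening medium) in 1,536-well plates. Staining used 3 µl of 2.5 µM MitoTracker Red CMXRos plus 0.13% saponin for one to two hours, and red particles of 20–70 µm2 were counted in one imaged field per well. Each viability index is that count relative to the plate mean of solvent-only wells.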

[1] = library set: Broad Institute DOS
[2] = library set: Broad Institute Blood Stage

Row | SMILES | viability index [1] | viability index [2]
1 | Cc1ccc(S(=O)(=O)N(C)C[C@H]2Oc3cc(C#CC4CCCC4)ccc3S(=O)(=O)N([C@H](C)CO)C[C@H]2C)cc1 | 0.8771 ± 0.0037 | 
2 | O=C(Cc1ccccc1)N1CC(=O)N2[C@H](CO)[C@H](c3ccc(C#Cc4ccccc4)cc3)[C@H]2C1 |  | 0.728 ± 0.097
3 | CN(C)C(=O)c1cccc(-c2ccc3c(c2)[C@@H]2[C@@H](CCN2C(=O)c2cnccn2)[C@H](CO)N3)c1 | 1.17 ± 0.072 | 
4 | COc1ccc(-c2ccc3c(c2)[C@@H]2[C@@H](CCN2C(=O)c2cccc(F)c2)[C@H](CO)N3)cc1 | 0.848 ± 0.042 | 
5 | N#C[C@@H]1[C@H](c2ccc(-c3cccc(F)c3)cc2)[C@H](CO)N1C(=O)NC1CCCC1 | 0.743 ± 0.059 | 
6 | O=C(Cc1cccnc1)N1CC(=O)N2[C@H](CO)[C@@H](c3ccc(C#CC4CCCCC4)cc3)[C@@H]2C1 | 1.07 ± 0.032 | 
7 | COc1ccc2c3c([nH]c2c1)[C@@H](CO)N(Cc1nccs1)C[C@]31CCN(Cc2cccnc2)CC1 | 0.98 ± 0.062 | 
8 | O=C(Nc1cccc(F)c1)N1CCCCN2[C@H](C1)[C@H](c1ccc(C#Cc3cccnc3)cc1)[C@@H]2CO | 0.836 ± 0.036 | 
9 | C[C@@H]1CN([C@H](C)CO)C(=O)c2ccccc2-c2ccccc2CO[C@@H]1CN(C)Cc1ccc(Oc2ccccc2)cc1 | 1.028 ± 0.0055 | 
10 | Cc1noc(C)c1S(=O)(=O)N(C)C[C@@H]1Oc2c(NC(=O)c3ccc(-c4nccs4)cc3)cccc2C(=O)N([C@@H](C)CO)C[C@@H]1C | 0.955 ± 0.036 | 
11 | C[C@H](CO)N1C[C@H](C)[C@@H](CN(C)S(=O)(=O)c2cn(C)cn2)Oc2cc(C#Cc3cccc(F)c3)ccc2S1(=O)=O | 1.05 ± 0.09 | 
12 | O=C(Nc1cc(F)ccc1F)N1CCCCN2[C@H](C1)[C@H](c1ccc(C3=CCCCC3)cc1)[C@@H]2CO | 1.04 ± 0.075 | 
13 | COc1ccccc1-c1ccc([C@@H]2[C@@H](C#N)N(C(=O)c3cccnc3)[C@@H]2CO)cc1 | 1.06 ± 0.063 | 
14 | COc1ccc2c3c([nH]c2c1)[C@@H](CO)N(C[C@]31CCN(CC1)C(C)=O)C(C)=O | 0.9689 ± 0.0023 | 
15 | CO[C@H]1CN(C)C(=O)c2cc(NC(=O)Nc3cccc(Cl)c3)ccc2OC[C@H](C)N(C(=O)Nc2c(C)noc2C)C[C@H]1C | 0.7814 ± 0.0047 | 
16 | CC(C)NC(=O)Nc1cccc2c1O[C@H](CN(C)C(=O)Nc1ccccc1)[C@@H](C)CN([C@H](C)CO)C2=O | 0.975 ± 0.13 | 
17 | C[C@H]1CN([C@@H](C)CO)C(=O)c2cc(NS(=O)(=O)c3cn(C)cn3)ccc2O[C@@H]1CN(C)C(=O)Nc1cccc2ccccc12 | 0.954 ± 0.24 | 
18 | COc1cccc(C#Cc2ccc([C@H]3[C@@H](CO)N4C(=O)CN(C(=O)Cc5ccccc5)C[C@H]34)cc2)c1 |  | 0.778 ± 0.047
19 | N#C[C@H]1[C@H](c2ccccc2C2=CCCCC2)[C@@H](CO)N1S(=O)(=O)c1ccccc1 | 0.757 ± 0.1 | 
20 | COc1ccc(S(=O)(=O)Nc2ccc3c(c2)C(=O)N([C@@H](C)CO)C[C@@H](C)[C@H](CN(C)S(=O)(=O)c2ccc(Cl)cc2)OCCCC[C@H](C)O3)cc1 | 0.9073 ± 0.0032 | 
21 | C[C@@H]1CN([C@@H](C)CO)C(=O)c2cccc(NC(=O)C3CC3)c2O[C@@H]1CN(C)C(=O)Nc1ccc(C(F)(F)F)cc1 |  | 0.594 ± 0.06
22 | CCS(=O)(=O)Nc1ccc2c(c1)C(=O)N(C)[C@@H]1CC[C@H](CC(=O)NCc3ccc(OC)cc3)O[C@H]1CO2 | 1.01 ± 0.078 | 
23 | C[C@@H]1CCn2cc(nn2)COC[C@H](C)NC1=O | 1.06 ± 0.018 | 

Row | SMILES | viability index [1] | viability index [2]
24 | O=C(C[C@H]1CC[C@@H]2[C@H](COC[C@H](O)CN2Cc2ccc(C(F)(F)F)cc2)O1)N1CCc2ccccc2C1 | 0.846 ± 0.011 | 
25 | Cc1ccccc1S(=O)(=O)Nc1ccc2c(c1)C(=O)N(C)[C@@H]1CC[C@H](CC(=O)O)O[C@@H]1CO2 | 1.01 ± 0.033 | 
26 | O=C1CNC[C@@H]2[C@H](c3ccc(C#CC4CCCCC4)cc3)[C@@H](CO)N12 | 1.06 ± 0.067 | 
27 | CN(C)CC(=O)N1[C@H](C(=O)Nc2nccs2)[C@@H](CO)[C@@H]2Cn3c(ccc(C4=CCCCC4)c3=O)[C@@H]21 | 1.02 ± 0.015 | 
28 | COc1ccc2c3c([C@H](CO)N(CC4CCOCC4)C[C@]33CN(Cc4nccs4)C3)n(C)c2c1 | 1.08 ± 0.019 | 
29 | COc1ccc2c3c([C@H](CO)N(Cc4ccccc4Cl)C[C@]33CCN(CC3)C(=O)CC3CC3)n(C)c2c1 | 0.922 ± 0.014 | 
30 | CN(C)CC(=O)N1[C@H](C#N)[C@@H](c2ccc(C#CC3CCCCC3)cc2)[C@H]1CO | 1.05 ± 0.039 | 
31 | CC(C)(C)[S@@](=O)N1Cc2cc(C(=O)NC3CCC3)nc(-c3cccc(-c4ccccc4F)c3)c2[C@H]1CCO | 1.02 ± 0.012 | 
32 | O=C(NC[C@@H]1[C@H](c2ccccc2)[C@H](CO)N1Cc1ccccn1)C1CCCC1 | 0.684 ± 0.14 | 
33 | COc1ccc(NC(=O)N(C)C[C@H]2Oc3ccc(NC(=O)Nc4cccc5ccccc45)cc3CC(=O)N([C@H](C)CO)C[C@@H]2C)cc1 | 0.968 ± 0.027 | 
34 | COc1ccccc1NC(=O)N1C[C@H](O)COC[C@H]2O[C@H](CC(=O)NCCc3ccncc3)CC[C@@H]21 | 1.08 ± 0.062 | 
35 | Cc1noc(C)c1S(=O)(=O)N(C)C[C@H]1OCCCC[C@@H](C)Oc2ccc(N(C)C)cc2C(=O)N([C@H](C)CO)C[C@@H]1C | 1.02 ± 0.029 | 
36 | N#C[C@H]1[C@H](c2ccc(C#Cc3cccc(F)c3)cc2)[C@@H](CO)N1C(=O)C1CCOCC1 | 1.12 ± 0.025 | 
37 | CC(C)CC#Cc1ccc([C@@H]2[C@H](CO)N3CCCCN(C(=O)Nc4ccccc4)C[C@@H]23)cc1 | 0.877 ± 0.053 | 
38 | COc1ccc2c3c([C@H](CO)N(C[C@]33CCN(CC3)C(=O)Nc3ccc(F)cc3F)C(=O)Nc3ccc(F)cc3)n(C)c2c1 | 1.04 ± 0.029 | 
39 | CC(C)C#Cc1ccc([C@H]2[C@@H](CO)N3C(=O)CN(C(=O)Cc4ccccc4)C[C@@H]23)cc1 | 1.07 ± 0.021 | 
40 | CC(C)C#Cc1ccc([C@H]2[C@@H](CO)N3C(=O)CN(C(=O)c4ccc5c(c4)OCO5)C[C@@H]23)cc1 | 1.03 ± 0.021 | 
41 | Cc1noc(C)c1S(=O)(=O)N(C)C[C@@H]1Oc2c(NC(=O)c3ccc(-c4nccs4)cc3)cccc2C(=O)N([C@H](C)CO)C[C@@H]1C | 0.978 ± 0.068 | 
42 | Cc1ccccc1-c1ccc2c(c1)O[C@@H](CN(C)C(=O)Nc1ccc(C(F)(F)F)cc1)[C@H](C)CN([C@@H](C)CO)S2(=O)=O | 1.09 ± 0.078 | 
43 | C[C@H](CO)N1C[C@H](C)[C@@H](CN(C)Cc2ccccc2)Oc2c(NC(=O)Cc3cn(C)c4ccccc34)cccc2C1=O | 0.744 ± 0.038 | 
44 | COc1ccc2c3c([C@@H](CO)N(C)C[C@]33CCN(CC3)C(=O)CN3CCOCC3)n(C)c2c1 | 0.9699 ± 0.0061 | 
45 | COc1ccc(NC(=O)Nc2cccc3c2O[C@@H](CN(C)Cc2ccc(C(=O)O)cc2)[C@H](C)CN([C@@H](C)CO)C3=O)cc1 | 0.978 ± 0.065 | 
46 | COc1ccc([C@H]2C/C=C/C[C@H](C)Oc3ccccc3C(=O)N(C)[C@@H](Cc3ccccc3)C(=O)N2)c(OC)c1.COc1ccc([C@H]2C/C=C\C[C@H](C)Oc3ccccc3C(=O)N(C)[C@@H](Cc3ccccc3)C(=O)N2)c(OC)c1 | 0.861 ± 0.046 | 

Row | SMILES | viability index [1] | viability index [2]
47 | CC(C)CC#Cc1ccc([C@H]2[C@@H](CO)N3CCCCN(C(=O)Nc4ccccc4)C[C@@H]23)cc1 | 1.02 ± 0.057 | 
48 | COc1cccc(S(=O)(=O)N2CCCCN3[C@H](CO)[C@H](c4ccc(C#CCC(C)C)cc4)[C@H]3C2)c1 | 0.6428 ± 0.0032 | 
49 | C[C@H](CO)N1C[C@H](C)[C@@H](CN(C)CC2CC2)OCCCC[C@H](C)Oc2ccc(NC(=O)c3ccccc3)cc2C1=O | 1.07 ± 0.02 | 
50 | C/C=C/c1ccc([C@H]2[C@H]3CN(S(=O)(=O)c4ccccc4)CC(=O)N3[C@H]2CO)cc1 | 1.03 ± 0.034 | 
51 | CN1CCN(C(=O)C[C@H]2CC[C@@H]3[C@H](COC[C@@H](O)CN3C(=O)Nc3ccc4c(c3)OCO4)O2)CC1 | 1.05 ± 0.017 | 
52 | CC(C)(C)[S@@](=O)N1Cc2cc(C(=O)NCc3ccccc3F)nc(-c3cccc(-c4cncnc4)c3)c2[C@H]1CCO | 0.801 ± 0.1 | 
53 | O=C(CC1CC1)N1CC(=O)N2[C@H](C1)[C@H](c1ccc(C#Cc3cccc(F)c3)cc1)[C@@H]2CO | 0.974 ± 0.063 | 
54 | CC(C)CC#Cc1ccc([C@@H]2[C@H]3CN(C(=O)Nc4ccccc4)CCCCN3[C@H]2CO)cc1 | 0.542 ± 0.086 | 
55 | Cc1noc(C)c1NC(=O)Nc1cccc2c1O[C@H](CN(C)Cc1ccc(C(=O)Nc3ccccc3N)cc1)[C@@H](C)CN([C@H](C)CO)C2=O | 0.961 ± 0.023 | 
56 | CO[C@@H]1CN(C)C(=O)c2cc(NS(C)(=O)=O)ccc2OC[C@@H](C)N(C(=O)C2CCOCC2)C[C@@H]1C | 1.17 ± 0.07 | 
57 | Cc1cccc(-c2ccc([C@H]3[C@@H](CO)N4CCCCN(S(=O)(=O)c5ccccc5F)C[C@@H]34)cc2)c1 | 1 ± 0.044 | 
58 | O=C(C[C@@H]1CC[C@@H]2NC[C@@H](O)COC[C@H]2O1)Nc1ccc(-c2ccccc2)cc1 | 1.06 ± 0.024 | 
59 | COc1ccccc1CN1[C@@H]2CNC[C@H]1[C@@H]2c1ccc(-c2cccnc2)cc1 | 1.09 ± 0.1 | 
60 | C/C=C/c1ccc2c(c1)O[C@H](CN(C)C(=O)Nc1ccc(OC)cc1)[C@H](C)CN([C@H](C)CO)S2(=O)=O | 1.056 ± 0.0059 | 
61 | COCc1cn([C@@H]2C[C@@H]3O[C@@H](CO)CC[C@@H]3O[C@@H]2CCc2ccc(-c3ccc(OC)cc3)cc2)nn1 |  | 0.811 ± 0.063
62 | CCS(=O)(=O)N1CC[C@@]2(CC1)CN([C@@H](CO)c1c2c2ccc(OC)cc2n1C)C(=O)c1cccc(F)c1 | 1.02 ± 0.079 | 
63 | C[C@H]1CN([C@@H](C)CO)C(=O)CCCn2nncc2CO[C@H]1CN(C)C(=O)c1ccc2ccn(C)c2c1 | 1.015 ± 0.0067 | 
64 | COc1ccc2c3c([C@H](CO)N(C[C@]33CN(C3)C(=O)c3cccc(F)c3)C(=O)c3cccc(F)c3)n(C)c2c1 | 1.04 ± 0.047 | 
65 | O=C(C1CCOCC1)N1CC(=O)N2[C@H](C1)[C@@H](c1ccc(C#CCc3ccccc3)cc1)[C@@H]2CO | 1.06 ± 0.041 | 
66 | O=C(C1CCOCC1)N1CC(=O)N2[C@H](C1)[C@H](c1ccc(C#CC3CCCCC3)cc1)[C@@H]2CO | 1.03 ± 0.018 | 
67 | CO[C@@H]1CN(C)C(=O)c2ccc(NC(=O)C3CC3)cc2OC[C@@H](C)N(C(C)=O)C[C@@H]1C | 1.02 ± 0.042 | 
